From PubChem BioAssay
Mdm2-MdmX inh = disrupts the human Mdm2-MdmX interaction | SaOS-2 split-luciferase Mdm2/MdmX complementation, luminescence | 330,000 tested, 3% active | inhibition, % at 8 µM;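 active = inhibition of at least 50% at 8 µM in the primary screen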
Target sequence (O15151 whole entry, looked up): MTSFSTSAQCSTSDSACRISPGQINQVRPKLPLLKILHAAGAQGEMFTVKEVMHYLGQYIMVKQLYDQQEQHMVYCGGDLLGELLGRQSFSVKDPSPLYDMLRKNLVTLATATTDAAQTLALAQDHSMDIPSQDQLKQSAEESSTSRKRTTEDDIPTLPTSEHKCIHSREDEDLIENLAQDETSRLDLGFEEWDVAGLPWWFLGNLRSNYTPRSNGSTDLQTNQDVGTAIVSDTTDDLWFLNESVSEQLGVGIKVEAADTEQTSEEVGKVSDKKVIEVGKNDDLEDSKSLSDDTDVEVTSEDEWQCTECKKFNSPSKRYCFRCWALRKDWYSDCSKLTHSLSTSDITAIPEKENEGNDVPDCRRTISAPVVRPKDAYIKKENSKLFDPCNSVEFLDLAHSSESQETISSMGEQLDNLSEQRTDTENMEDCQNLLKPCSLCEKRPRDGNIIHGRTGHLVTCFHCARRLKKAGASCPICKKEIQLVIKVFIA
Target sequence (Q00987 whole entry, looked up): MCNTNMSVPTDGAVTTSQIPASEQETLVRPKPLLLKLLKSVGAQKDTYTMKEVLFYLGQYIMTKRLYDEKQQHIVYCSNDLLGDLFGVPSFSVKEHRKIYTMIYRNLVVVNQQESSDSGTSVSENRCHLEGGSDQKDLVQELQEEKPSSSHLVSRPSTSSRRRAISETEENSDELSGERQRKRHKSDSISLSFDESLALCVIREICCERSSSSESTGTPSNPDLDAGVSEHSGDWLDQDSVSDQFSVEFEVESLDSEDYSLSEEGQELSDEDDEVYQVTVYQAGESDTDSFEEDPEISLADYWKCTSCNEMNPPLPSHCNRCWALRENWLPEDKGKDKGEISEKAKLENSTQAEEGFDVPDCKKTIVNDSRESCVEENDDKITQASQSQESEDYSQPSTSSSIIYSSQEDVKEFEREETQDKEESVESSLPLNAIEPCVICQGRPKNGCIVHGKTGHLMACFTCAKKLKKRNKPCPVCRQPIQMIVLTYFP
697 NFkB inh = inhibitors of the PMA/ionomycin-induced NF-kB reporter in 697 B cells | 697 B-cell NF-kB luciferase reporter, 16 h | inhibition, % at 4 µM | 330,000 tested, 0.33% active; in the data active = inhibition above about 35%
CSC inhib = cancer stem cell inhibition; cancer stem cell-like cells viability, luminescence; 300,000 tested, 1.1% active; inhibition, % at 7.5 µM; AID 2717; in the data active = inhibition above about 75%; tested in HMLE shEcad cells
Jurkat NFkB inh = lowers PMA/ionomycin-induced NF-kB signal in Jurkat cells; PMA/ionomycin-induced NF-kB luciferase reporter, luminescence; inhibition, % at 4 µM; 330,000 tested, 0.53% active; in the data active = inhibition above about 50%
Gli-Sufu block = blocks Gli-Sufu signaling in a luciferase reporter; Sufu-KO-LIGHT fibroblasts, Gli luciferase reporter luminescence; inhibition, % at 5 µM; 340,000 tested, 0.74% active; AID 588413;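 active = inhibition above about 55%, limit read from the data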
Beta apoptosis = beta cell apoptosis inhibition; INS-1E cytokine-induced death, ATP luminescence, 48 h; percent of positive-control rescue, neutral wells zero; protection from apoptosis, % (no concentration beside the values); 300,000 tested, 0.8% active;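 active = Every replicate reaches about 75%, or at least half do and their mean reaches it too, limit read from the data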;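 also: higher means more ATP so stronger rescue from cytokine killing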
Mdm2-MdmX conf = confirmation of human Mdm2/MdmX interaction inhibitors; shares compounds with Mdm2-MdmX inh; Mdm2-MdmX binding, luminescent assay; inhibition, % at 8 µM; 10,000 tested, 55% active; AID 489028; in the data active = inhibition above about 40%
Full FLuc ctr = counter-screen for Mdm2/MdmX inhibitors: full-length luciferase | shares compounds with Mdm2-MdmX inh | SaOS-2 full-length luciferase counterscreen, luminescence | inhibition, % at 8 µM | 6,200 tested, 77% active | AID 504607;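 active = mean inhibition at 8 µM reaching about 37%, which flags the compound as non-specific, limit read from the data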;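 also: p53-null SaOS-2 cells with luciferase driven by a doxycycline-inducible promoter; compound on cells about two nights before reading with doxycycline added after day one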
Large screens that a line does not name were inactive (follow-up assays come after a bar, where shown). In the library only some 4.5% were active in any assay of this set; here they are far more common.

COc1ccc(CNc2nc3ccc(C)cc3s2)c(OC)c1OC	none
CN(CC(=O)Nc1ccc(F)c(Cl)c1)S(=O)(=O)c1ccc2c(c1)n(C)c(=O)c(=O)n2C	none
Cn1cc([N+](=O)[O-])c(C(=O)Nc2ccc(C3CCCCC3)cc2)n1	Mdm2-MdmX inh 59, CSC inhib 117 | Mdm2-MdmX conf inactive | Full FLuc ctr 154
CCOC(=O)/C=c1\s/c(=C\c2ccc(C(F)(F)F)cc2)c(=O)n1CC(=O)NCc1ccco1	Mdm2-MdmX inh 76 | Mdm2-MdmX conf inactive
O=C(CNc1ccc(F)cc1)N/N=C/c1c(O)ccc2ccccc12	Mdm2-MdmX inh 72, Beta apoptosis 81 | Mdm2-MdmX conf 77 | Full FLuc ctr inactive
N#Cc1c(N)nc2c(c1-c1ccc3c(c1)OCO3)CCc1ccccc1-2	Mdm2-MdmX inh 65, CSC inhib 82 | Mdm2-MdmX conf inactive | Full FLuc ctr 92
CCOC(=O)c1c(NC(=S)N2CCCCC2)sc2c1CCN(C(=O)OCC)C2	Mdm2-MdmX inh 72, CSC inhib 93 | Mdm2-MdmX conf inactive
O=[N+]([O-])c1ccc(Sc2cccc3cccnc23)c2cccnc12	Mdm2-MdmX inh 65 | Mdm2-MdmX conf 56 | Full FLuc ctr 50
CC1CCCCC12NC(=O)N(CC(=O)NCCc1c[nH]c3ccccc13)C2=O (stereo not given)	none (no result: CSC inhib)
Cc1cc2nc(/N=C(\N)NC(=O)C(C)C)nc(C)c2cc1C	Mdm2-MdmX inh 56 | Mdm2-MdmX conf inactive | Full FLuc ctr 84
COc1cc2c(cc1OC)CN(C(=O)CSc1ccccc1C)CC2	none
NNC(=O)c1cccc(COc2ccccc2Br)c1	none
O=C(CN1CCCc2ccccc21)N/N=C/c1ccccc1	none
CC[C@]1(c2ccccc2OC)ON(c2ccccc2C(F)(F)F)C1=O	Mdm2-MdmX inh 90, Beta apoptosis 87 | Mdm2-MdmX conf 84 | Full FLuc ctr inactive
COc1ccccc1C(NC(C)=O)c1c(O)ccc2ccc(O)cc12 (stereo not given)	none
Cc1nc2sc3c(NCc4ccco4)ncnc3c2c2c1COC(C)(C)C2	Mdm2-MdmX inh 63, CSC inhib 85 | Mdm2-MdmX conf 46 | Full FLuc ctr 37
Cc1cc(C)nc(SC2=CS(=O)(=O)c3ccccc32)n1	none
Cc1ccc(-c2nc3ccccc3o2)cc1NC(=S)NC(=O)/C=C/c1ccco1	Mdm2-MdmX inh 55 (no result: Beta apoptosis) | Mdm2-MdmX conf inactive
COc1ccc(C(=O)On2c(-c3ccc(Br)cc3)nc3ccccc3c2=O)cc1	Mdm2-MdmX inh 54 | Mdm2-MdmX conf inactive
CCc1ccc(Nc2n[n+](-c3ccccc3)c(-c3c(Cl)cccc3Cl)s2)cc1	Mdm2-MdmX inh 100, CSC inhib 109, Beta apoptosis 108 | Mdm2-MdmX conf 96 | Full FLuc ctr 56
Cc1cc(NC(=O)CS(=O)(=O)c2ccc(Cl)cc2)no1	none
CCCn1nnc(NC(=S)NC(=O)/C=C/c2ccco2)n1	none (no result: Beta apoptosis)
COc1ccc(C(NC(C)=O)c2ccc3cccnc3c2O)c(OC)c1 (stereo not given)	Mdm2-MdmX inh 74, Beta apoptosis 109 | Mdm2-MdmX conf 71 | Full FLuc ctr inactive
CC1(C)Cc2c(cnn2-c2ccc(F)cc2)C(NC(=O)CN2CCCC2=O)C1 (stereo not given)	none
Cc1cccc(NC(=O)COc2ccc3c(c2)CCC3)n1	none (no result: CSC inhib, Beta apoptosis)
C[C@]12CC[C@@H]3c4ccc(O)cc4[C@@H](O)C[C@H]3[C@@H]1CC[C@@H]2O	none (no result: Gli-Sufu block)
COc1ccc(NC(=O)/C(C#N)=C/c2ccc(Sc3nncn3C)c([N+](=O)[O-])c2)cc1	none
O=C1C(NS(=O)(=O)c2ccc(Br)cc2)=C(N2CCCCC2)C(=O)c2ccccc21	none
CCOC(=O)CCCN1CC(O)=C(c2nc(-c3ccc(Cl)cc3)cs2)C1=N	none
CC(C)(C)c1ccc(C(=O)NCc2ccccc2)cc1	none
Cc1nc(NCc2ccc3c(c2)OCO3)c2nnn(Cc3ccccc3)c2n1	Mdm2-MdmX inh 77 | Mdm2-MdmX conf inactive | Full FLuc ctr 67
C=CCNc1oc(-c2ccc(Cl)cc2)nc1C#N	Mdm2-MdmX inh 50 (no result: CSC inhib, Beta apoptosis) | Mdm2-MdmX conf inactive
COc1ccccc1C(=O)NCC(=O)NCc1cc(=O)n(C)c(=O)n1C	none
Cc1cc(C)c2c(c1)/C(=c1/sc3n(c1=O)CN(c1ccccc1)CN=3)C(=O)N2	Mdm2-MdmX inh 57 | Mdm2-MdmX conf inactive
COc1ccc(S(=O)(=O)Nc2ccccc2)cc1	none
CC(C)[C@H](CO)Nc1nc(Nc2ccc(Cl)c(C(=O)O)c2)c2ncn(C(C)C)c2n1	none
CSCCC(NS(=O)(=O)c1ccccc1F)C(=O)NCc1ccncc1 (stereo not given)	none (no result: Beta apoptosis)
CCCCN1CC(O)=C(c2nc(-c3ccc(Br)cc3)cs2)C1=N	Mdm2-MdmX inh 80 | Mdm2-MdmX conf 53 | Full FLuc ctr 63
CC(C)[C@@]1(c2ccc(Cl)cc2)ON(c2ccccc2C(F)(F)F)C1=O	Mdm2-MdmX inh 75 (no result: Gli-Sufu block) | Mdm2-MdmX conf 44 | Full FLuc ctr 50
CCOC(=O)C1CCCN(C(=O)Cn2nc(C)n3c(cc4c(OC)cccc43)c2=O)C1 (stereo not given)	none
O=c1/c(=C/c2ccc(O)cc2)sc2nc3cc(Br)cnc3n12	Mdm2-MdmX inh 57.9 (no result: Gli-Sufu block) | Mdm2-MdmX conf inactive | Full FLuc ctr 39.5
Cc1cccc(-c2cc(C(=O)Nc3sc(C)c(C)c3C(N)=O)c3ccccc3n2)c1	none
CC(=O)OCC1O[C@@H](O[C@@H]2C[C@H]3C(C)(C)[C@H](OC(C)=O)CC[C@]3(C)[C@H]3CC[C@]45C[C@]4(CC[C@H]5[C@@H](C)C[C@@H](O)[C@H](O)C(C)(C)O)[C@@]32C)[C@H](O)[C@@H](O)[C@@H]1O (stereo not given in full)	Mdm2-MdmX inh 93, CSC inhib 102, Beta apoptosis 111 (no result: Gli-Sufu block) | Mdm2-MdmX conf inactive
COc1ccc(C(=O)/C=C/c2cn(CC(O)CN3CCN(C)CC3)c3ccccc23)cc1OC (stereo not given)	Mdm2-MdmX inh 50 | Mdm2-MdmX conf inactive
CCOC(=O)c1c(NC(=S)N2CCOCC2)sc2c1CCN(C(=O)OCC)C2	Mdm2-MdmX inh 51 | Mdm2-MdmX conf inactive
Nc1nc(N)nc(-c2cc([N+](=O)[O-])ccc2O)n1	Mdm2-MdmX inh 77.3 | Mdm2-MdmX conf 63.2 | Full FLuc ctr 82.1
CC1=Nc2ccccc2/C1=C/c1sc(=N)n(-c2nccs2)c1O	Mdm2-MdmX inh 99, CSC inhib 111 | Mdm2-MdmX conf 67 | Full FLuc ctr inactive
CC(=O)Nc1ccc(S(=O)(=O)NCC(=O)N2CCN(S(=O)(=O)c3cccs3)CC2)cc1	none (no result: CSC inhib)
CC(=O)Nc1nc(-c2ccccc2)c(-c2ccccc2)o1	none
Cc1nc(SCC(=O)N(CC(C)C)C2CCS(=O)(=O)C2)c(C#N)c(C)c1C (stereo not given)	none (no result: CSC inhib, Beta apoptosis)
CC(C)C[C@]1(c2ccccc2)ON(c2ccccc2C(F)(F)F)C1=O	none
CC(C)(C)c1ccc(S(=O)(=O)Nc2noc3ccccc23)cc1	none
N#Cc1cccc(S(=O)(=O)NCC(=O)NCc2ccc3c(c2)OCO3)c1	none (no result: CSC inhib)
Cn1cc([N+](=O)[O-])c(C(=O)Nc2cc(Oc3cccnc3)cc([N+](=O)[O-])c2)n1	Mdm2-MdmX inh 82 | Mdm2-MdmX conf inactive
